A selection: hits, their analogues and other compounds. The true share with any hit is near 2.4%.
JNK3 blocker: inhibitors of human JNK3 kinase; purified JNK3 kinase activity, HTS; inhibition, % at 8 µM; AID 746; actives 0.61% (n = 60,000); P53779; in the data active = inhibition above about 17%
FAK inh: FAK (human) kinase inhibition; Q05397; biochemical FAK kinase activity assay; inhibition, %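 (tested at 7 µM)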; actives 0.84% (n = 97,000); AID 727; in the data active = inhibition above about 19%
Target sequence (Q05397 whole entry, looked up): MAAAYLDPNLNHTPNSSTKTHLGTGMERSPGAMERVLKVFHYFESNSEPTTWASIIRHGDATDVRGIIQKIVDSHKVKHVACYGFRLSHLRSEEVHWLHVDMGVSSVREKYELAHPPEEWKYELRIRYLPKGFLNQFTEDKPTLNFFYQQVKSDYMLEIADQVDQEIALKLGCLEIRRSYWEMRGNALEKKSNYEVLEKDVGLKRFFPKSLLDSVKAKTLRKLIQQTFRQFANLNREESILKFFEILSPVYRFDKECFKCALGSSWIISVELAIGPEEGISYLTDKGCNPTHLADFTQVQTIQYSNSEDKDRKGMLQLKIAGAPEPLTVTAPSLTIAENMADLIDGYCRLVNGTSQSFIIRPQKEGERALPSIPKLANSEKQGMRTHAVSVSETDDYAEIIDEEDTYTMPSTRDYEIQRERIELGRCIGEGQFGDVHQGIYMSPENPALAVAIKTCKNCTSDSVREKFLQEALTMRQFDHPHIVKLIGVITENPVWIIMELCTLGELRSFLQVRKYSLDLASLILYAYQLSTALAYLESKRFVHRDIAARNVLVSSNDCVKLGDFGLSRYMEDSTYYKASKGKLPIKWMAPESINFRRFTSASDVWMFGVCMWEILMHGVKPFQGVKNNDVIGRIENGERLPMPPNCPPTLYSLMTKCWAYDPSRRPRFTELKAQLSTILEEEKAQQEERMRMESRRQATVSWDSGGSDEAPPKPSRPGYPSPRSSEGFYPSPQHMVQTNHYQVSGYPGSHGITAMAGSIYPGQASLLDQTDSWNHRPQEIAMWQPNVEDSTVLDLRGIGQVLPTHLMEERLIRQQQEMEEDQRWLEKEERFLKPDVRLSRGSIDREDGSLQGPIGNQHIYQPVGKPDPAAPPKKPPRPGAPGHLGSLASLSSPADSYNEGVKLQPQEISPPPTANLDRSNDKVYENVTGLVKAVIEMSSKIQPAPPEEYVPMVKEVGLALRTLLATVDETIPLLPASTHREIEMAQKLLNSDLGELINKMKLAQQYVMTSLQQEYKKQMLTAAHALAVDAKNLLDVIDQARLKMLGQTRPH
IL1B NFkB inh: blocks IL-1B driven NFkB nuclear translocation in HUVEC cells | actives 0.43% (n = 94,000) | HUVEC IL-1B NFkB p65 nuclear translocation imaging | AID 796 | inhibition, % at 2 µM;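 active = inhibition above about 30% together with a positive call from visual inspection of the well image, limit read from the data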;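 note: nuclear over cytoplasmic p65 intensity ratio measured by imaging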
IL1B NFkB pot: enhances IL-1B driven NFkB nuclear translocation; AID 819; actives 0.3% (n = 94,000); HUVEC IL-1B NFkB p65 nuclear translocation imaging; activation, % at 2 µM;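 active = activation above 40%, about the mean plus 3 SD, also judged a hit on visual image review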;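 note: percent activation is computed from the nuclear over cytoplasmic p65 intensity ratio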
HUVEC tox IL1B: HUVEC cytotoxicity counter-screen, IL-1B stimulated; actives 0.41% (n = 94,000); cell count reduction, % at 2 µM; HUVEC cell count loss, Hoechst imaging; AID 845;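 active = cell count reduction more than 3 SD above the screen-wide mean, cut at about 70% in these data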
PTK2B oligo ant: Pyk2 (human) oligomerization antagonism; Q293 cells, Pyk2 FERM NanoBiT luminescence; stronger effect = lower value; z-score (the deposit names both 25 µM and 10 µM); actives 0.83% (n = 99,000); Q14289; AID 1347419;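 active = Z-score of -3 or lower, scaled per plate to the spread of control and sample wells; inactive = z-score above -3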;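 note: negative z-score means lost luminescence so less FERM oligomerization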
Large screens that a line does not name were inactive.

Cc1sc(NC(=O)c2ccco2)c(C(c2cccnc2)N2CCC(C)CC2)c1C (centres undefined)	PTK2B oligo ant -4.3 (no result: JNK3 blocker)
COc1ccc(NC2c3ncccc3C(=O)N2Cc2ccccc2)c(OC)c1 (centres undefined)	HUVEC tox IL1B 90
COc1ccc(CNC(=O)c2cnn3c(C(F)F)cc(C)nc23)cc1OC	JNK3 blocker 24 (no result: FAK inh, IL1B NFkB inh, IL1B NFkB pot, HUVEC tox IL1B, PTK2B oligo ant)
Cn1c(=O)oc2cc(S(=O)(=O)Nc3ccc4c(c3)OCCO4)ccc21	IL1B NFkB inh 98, HUVEC tox IL1B 92
O=C(Cn1c(=O)oc2cc(S(=O)(=O)N3CCCC3)ccc21)NC1CCCc2ccccc21 (centres undefined)	none (no result: FAK inh, IL1B NFkB inh, IL1B NFkB pot, HUVEC tox IL1B, PTK2B oligo ant)
Cc1cc(NCCOCCO)n2ncc(-c3ccc(Cl)cc3)c2n1	HUVEC tox IL1B 91
COc1ccc(N2CS(=O)(=O)/C(=C/N(C)C)C2=O)cc1	none (no result: JNK3 blocker)
CC(=NCc1cccnc1)C1=C(O)c2ccccc2C1=O	JNK3 blocker 37
COc1ccccc1N(C(=O)c1snc(C(N)=O)c1N)C(C(=O)NCCC(C)C)c1ccco1 (centres undefined)	none
Cc1[nH]nc(-c2ccc(O)c(C)c2O)c1Oc1ccccc1	PTK2B oligo ant -3.4 (no result: JNK3 blocker)
O=C(c1ccsc1)N1CCN(C(=O)c2cccs2)CC1	HUVEC tox IL1B 78 (no result: JNK3 blocker)
O=C(CN1CCN(c2ncccn2)CC1)NCCC1=CCCCC1	none (no result: JNK3 blocker)
CC(=O)Nc1c(C(=O)N2CCN(c3ncccn3)CC2)cnn1-c1ccccc1Cl	IL1B NFkB pot 40 (no result: PTK2B oligo ant)
COc1ccc(-c2cc(C(F)(F)F)nc(-n3cc(Cl)cn3)n2)cc1	none (no result: JNK3 blocker)
COc1ccc(OC)c(S(=O)(=O)N2CCN(C)CC2)c1	none (no result: FAK inh, IL1B NFkB inh, IL1B NFkB pot, HUVEC tox IL1B)
O=C(C1CCC(=O)N1Cc1ccccc1Cl)N1CCN(c2ccc(F)cc2)CC1 (centres undefined)	HUVEC tox IL1B 78
N#C[C@H]1[C@H](c2ccccc2)[C@](C#N)(C(=O)c2ccccc2)[C@@H]2C=Cc3ccccc3N21	none (no result: JNK3 blocker, PTK2B oligo ant)
COc1cc(C2N(c3ccccn3)C(=O)C3CCCN32)cc(OC)c1OC (centres undefined)	none
Cc1ccc(S(=O)(=O)c2nc(-c3ccccc3)oc2NCc2cccnc2)cc1	IL1B NFkB inh 32
O=C(Nc1ccc(Cn2cccn2)cc1)c1ccc(COc2cccc(Br)c2)cc1	IL1B NFkB pot 57 (no result: JNK3 blocker)
O=c1[nH]c(Nc2nc3ccccc3o2)nc2c1CCCC2	PTK2B oligo ant -3.3
O=C(NCc1ccco1)c1ccc2c(=O)n(Cc3ccco3)c(SCC(=O)N3CCCC3)nc2c1	none (no result: JNK3 blocker)
COc1ccc(OCC(=O)Nc2sc3c(c2C(=O)NCC2CCCO2)CCC3)cc1 (centres undefined)	none (no result: JNK3 blocker)
CC(C)CCN1CC(C(=O)N2CCN(c3ccc(F)cc3)CC2)CC1=O (centres undefined)	HUVEC tox IL1B 76
CN1CCN(Cc2cc(=O)oc3cc4c(cc23)CCC4)CC1	IL1B NFkB pot 41
COC(=O)c1cc(OC)c(OCc2cc(C(=O)OC)oc2C)c(OC)c1	HUVEC tox IL1B 88.6
Cc1ccccc1-c1nc(S(=O)(=O)c2ccc(Br)cc2)c(NCc2cccnc2)o1	PTK2B oligo ant -3.4 (no result: JNK3 blocker)
CCS(=O)(=O)Nc1ccc(C2=NN(C(=O)c3ccco3)C(c3ccc(C)cc3)C2)cc1 (centres undefined)	PTK2B oligo ant -3 (no result: JNK3 blocker)
CCn1c2ccccc2c2nnc(SCc3ccccc3)nc21	none (no result: FAK inh, IL1B NFkB inh, IL1B NFkB pot, HUVEC tox IL1B, PTK2B oligo ant)
Cc1ccccc1C(=O)Nc1ccccc1-n1cccc1	IL1B NFkB pot 40 (no result: JNK3 blocker)
O=C(Nc1ccccc1C(=O)OCC(=O)N1CCc2ccccc2C1)c1ccco1	none
CC1=NN(c2cccc(C(=O)O)c2)C(=O)/C1=C\C=C\c1ccco1	none (no result: JNK3 blocker)
Cc1ccc(N(CCCCN2C(=O)c3ccccc3C2=O)C(=O)c2cccc([N+](=O)[O-])c2)cc1	none (no result: JNK3 blocker)
COC(=O)c1ccc(CN(c2ccc(C)cc2)S(=O)(=O)c2ccc3c(c2)OCCO3)o1	PTK2B oligo ant -3.3
Cc1c(NC(=O)c2cccc(F)c2)c(=O)n(-c2ccccc2)n1C	HUVEC tox IL1B 76.6
Cc1n[nH]c(C)c1CCc1nc2c3ccccc3nc(SCC(N)=O)n2n1	none
COC(=O)Nc1nc2ccc(C(=O)c3ccccc3)cc2[nH]1	JNK3 blocker 21 (no result: FAK inh, IL1B NFkB inh, IL1B NFkB pot, HUVEC tox IL1B, PTK2B oligo ant)
O=C1CSC(c2cn(-c3ccccc3)nc2-c2cccs2)N1CC1CCCO1 (centres undefined)	none
CCCCn1c2nc3ccccc3nc2c2c(=O)n(C(C)CC)cnc21 (centres undefined)	PTK2B oligo ant -3.1
COC(=O)c1ccccc1NC(=O)CSc1nc(NC(=O)c2ccccc2)c2c(C)c(C)oc2n1	none
CN(C)c1ccc(-c2nn3c(C4CCCCC4)nnc3s2)cc1	PTK2B oligo ant -3.6
CCOC(=O)N1CCN(C(=O)CCNS(=O)(=O)c2cc(Br)cnc2N)CC1	none (no result: IL1B NFkB inh, IL1B NFkB pot, HUVEC tox IL1B)
c1cncc(-c2nc(Oc3ccc(-c4nnco4)cc3)c3c4c(sc3n2)CCCC4)c1	none (no result: FAK inh, IL1B NFkB inh, IL1B NFkB pot, HUVEC tox IL1B, PTK2B oligo ant)
CCOC(=O)c1cc(C)n(-c2ccc(OC)c(OC)c2)c1C	none (no result: FAK inh, IL1B NFkB inh, IL1B NFkB pot, HUVEC tox IL1B)
O=C(NCc1ccccn1)C1CCN(Cc2cnn(-c3ccccc3)c2-n2cccc2)CC1	none (no result: JNK3 blocker)
CCCCOC(=O)C1=C(C)Nc2nnnn2C1c1ccccc1Cl (centres undefined)	none (no result: JNK3 blocker)
COC(=O)c1ccc(CN(C)S(=O)(=O)c2ccc(C)cc2)o1	none (no result: FAK inh, IL1B NFkB inh, IL1B NFkB pot, HUVEC tox IL1B)
Cc1nc(NC(=O)CSc2nc3cccnc3n2Cc2ccccc2)sc1C	none
CCn1c2ccccc2c2nnc(SCCCn3c(=O)[nH]c4ccccc43)nc21	PTK2B oligo ant -3.5
COc1ccc2c(c1)[nH]c1c(=O)n(Cc3ccco3)cnc12	none (no result: JNK3 blocker)
COc1cccc(CNC(=O)C2CCN(Cc3cnn(-c4ccccc4)c3-n3cccc3)CC2)c1	IL1B NFkB pot 63 (no result: JNK3 blocker)
CNC(=O)c1[nH]cnc1C(=O)Nc1cccc(OC)c1	JNK3 blocker 18
Cn1c(=O)c(=O)n(C)c2cc(S(=O)(=O)Nc3ccc4c(c3)OCCO4)ccc21	none
Cc1c(NS(=O)(=O)c2cccc(C(=O)NCc3ccncc3)c2)c(=O)n(-c2ccccc2)n1C	IL1B NFkB pot 42.1 (no result: JNK3 blocker)
CCCCNC(=O)CSc1nc2ccccc2c(=O)n1CCNC(C)=O	none (no result: JNK3 blocker)
CC(=O)Oc1c(S(=O)(=O)c2ccc(C)cc2)c(C)nn1-c1ccccc1	none
O=C(COc1ncnc2sccc12)N1CCN(S(=O)(=O)c2ccc(Cl)cc2)CC1	none
CC1(C)SC2[C@H](NC(=O)C(NC(=O)N3CCNC3=O)c3ccccc3)C(=O)N2C1C(=O)O (some centres undefined)	none (no result: FAK inh, IL1B NFkB inh, IL1B NFkB pot, HUVEC tox IL1B, PTK2B oligo ant)
COC(=O)C1=C(C)Nc2nnnn2C1c1cccnc1 (centres undefined)	IL1B NFkB inh 34 (no result: JNK3 blocker)
CCCc1nc(SCC(=O)N2CCCc3ccccc32)c2c(=O)n(C)c(=O)n(C)c2n1	none (no result: PTK2B oligo ant)
COc1ccc(OCC(=O)c2c(O)c3ccccc3oc2=O)cc1	HUVEC tox IL1B 94
O=C(Cn1nnc2ccccc21)N/N=C\C=C\c1ccccc1	HUVEC tox IL1B 88 (no result: JNK3 blocker)
Cc1c(NC(=O)CN2CCN(C(c3ccccc3)c3ccccc3)CC2)c(=O)n(-c2ccccc2)n1C	PTK2B oligo ant -3.52
CC(=O)N=c1c(C#N)cc2c(=O)n3cccc(C)c3nc2n1CC(C)C	none (no result: FAK inh, IL1B NFkB inh, IL1B NFkB pot, HUVEC tox IL1B, PTK2B oligo ant)
Nc1ccc(-c2ccc(N)cc2C(F)(F)F)c(C(F)(F)F)c1	PTK2B oligo ant -3.1
CCCOc1ccccc1NC(=O)/C=C/C(N)=O	none (no result: JNK3 blocker, IL1B NFkB inh, IL1B NFkB pot, HUVEC tox IL1B)
COc1ccc(NC(=O)c2cc(OC)c(OC)c(OC)c2)cn1	IL1B NFkB inh 48
Cc1ccc(S(=O)(=O)C/N=C(/NC(=S)N(c2ccccc2)c2ccccc2)c2ccccc2)cc1	none (no result: JNK3 blocker)

Source: PubChem (several laboratories)
